Reference: PubChem BioAssay (NCI)
This is part of a sample that, as a whole, favours compounds with a hit. Of some 79,000 tested, about 15% had one in any assay. Activity calls are given as the source filed them. No stated cut-off is given here; in the data, active means growth inhibition above about 70%; inactive means the rest.

Columns and labels:
[1] = NCI Yeast Anticancer Drug Screen. Data for the rad50 strain (AID 155);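 further: 0% = growth of vehicle-only cultures of the same strain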; details: S. cerevisiae rad50 strain growth inhibition; at 50.0 µM; stronger effect = higher value
How it was run: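 Compounds were tested on a yeast strain with an engineered DNA damage repair alteration; the reported value is growth inhibition normalised to vehicle treatment.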

[2] = NCI Yeast Anticancer Drug Screen. Data for the mec2-1 strain (AID 157); details: S. cerevisiae mec2-1 strain, at 50.0 µM, stronger effect = higher value
How it was run: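 Test agents were screened against the mec2-1 yeast strain, with defined DNA repair or cell cycle alteration. Growth was scored as inhibition against vehicle-only controls.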

[3] = NCI Yeast Anticancer Drug Screen. Data for the sgs1 mgt1 strain (AID 161);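 further: 0% = growth of cultures given vehicle only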; details: S. cerevisiae sgs1 mgt1 strain, at 50.0 µM, stronger effect = higher value
How it was run: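 Test agents were incubated with a DNA-repair-mutant yeast strain. Growth was then read and compared against vehicle-treated controls.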

[4] = NCI Yeast Anticancer Drug Screen. Data for the cln2 rad14 strain (AID 165);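 further: 0% = growth equal to vehicle treated cultures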; details: S. cerevisiae cln2 rad14 strain, at 50.0 µM, stronger effect = higher value
How it was run: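 Growth of compound-exposed yeast (cln2 rad14 genotype) measured and expressed as inhibition relative to vehicle.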

[5] = NCI Yeast Anticancer Drug Screen. Data for the bub3 strain (AID 167); details: S. cerevisiae bub3 mutant strain, at 50.0 µM, stronger effect = higher value
How it was run: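 Growth of a checkpoint-deficient yeast mutant is measured after compound exposure. Values represent inhibition relative to vehicle.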

[6] = NCI Yeast Anticancer Drug Screen. Data for the mlh1 rad18 strain (AID 175); details: S. cerevisiae mlh1 rad18 strain growth inhibition; at 50.0 µM; stronger effect = higher value
How it was run: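 In this whole-cell yeast screen, a strain with altered DNA damage repair is challenged with compound, and its growth is measured against matched vehicle-treated controls.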

Measured: growth inhibition

CCCCN(C=O)CCCC
inactive: [1] 20.7% | [2] 17.3% | [3] 17.4% | [4] 9.45% | [5] 4.75% | [6] 3.7%

Nc1cc2c(cc1[N+](=O)[O-])-c1cccc(F)c1C2
inactive: [1] 63.6% | [2] 7.65% | [3] 0.65% | [4] 10.8% | [5] -9.15% | [6] 33%

NC(=S)N/N=c1\cc(C(=O)Nc2ccc([N+](=O)[O-])cc2[N+](=O)[O-])oc2ccccc12
inactive: [1] 19.1% | [2] 26.3% | [3] 16.1% | [4] -6% | [5] 22.9% | [6] 28%

Nc1cc(Cl)cc2cc(Cl)cnc12
inactive: [1] 54.2% | [2] 54.8% | [3] 25.4% | [4] 29.1% | [5] 47.4% | [6] 39.5%

COc1ccccc1Oc1ccccc1
inactive: [1] -20.7% | [2] -61.3% | [3] -8.6% | [4] 13.6% | [5] -34% | [6] 20.8%

COc1ccc(NC(=S)NN=C(C)c2cccc(C(C)=NNC(=S)Nc3ccc(OC)cc3)n2)cc1
inactive: [1] -26.1% | [2] -23.1% | [3] 5.15% | [4] -15.7% | [5] -14.3% | [6] 1.95%

COC(=O)c1[nH]c(=O)c(C#N)c(C(=O)OC)c1C(=O)c1cccnc1
inactive: [1] 2.95% | [2] -3.55% | [3] -5.2% | [4] 18.7% | [5] -17.4% | [6] 25.6%

CC(=O)NCCOC(=O)c1ccccc1
inactive: [1] 34.5% | [2] 4.75% | [3] 16.4% | [4] -17.9% | [5] 4.05% | [6] 5.9%

CCOc1ccc(N=C2C=C(Nc3ccc(OCC)cc3)C(=Nc3ccc(OCC)cc3)C=C2Nc2ccc(OCC)cc2)cc1
inactive: [1] -17.7% | [2] -14.5% | [3] -24.2% | [4] -18.4% | [5] 2.35% | [6] -24.5%

OCC1CCCCCCCCCC1
inactive: [1] 36.3% | [2] -10.7% | [3] 29.8% | [4] 25.1% | [5] 20.1% | [6] 44.5%

CC1(C)OC2C(C(=O)O)OC(n3cnc4c(N)ncnc43)C2O1 (stereo unspecified)
inactive: [1] -3.35% | [2] -12.2% | [3] -9.7% | [4] -2.05% | [5] -21.6% | [6] -0.7%

N#CC(C#N)=C1CCNCC1
inactive: [1] -12.8% | [2] -5.5% | [3] -6.3% | [4] -8.35% | [5] 3.65% | [6] 0.9%

Cc1cccc(C2CCCCC2OS(C)(=O)=O)c1 (stereo unspecified)
inactive: [1] -2.95% | [2] -6.4% | [3] -16.9% | [4] -10.1% | [5] 11.8% | [6] -13.6%

CS(=O)(=O)OC[C@@H]1C2CCC(C2)[C@@H]1COS(C)(=O)=O
inactive: [1] -8.45% | [2] -12.8% | [3] 1.5% | [4] -52.8% | [5] -3.5% | [6] -14.2%

Clc1ccc(-c2nnc3n2NC(c2ccccc2)S3)c(Cl)c1 (stereo unspecified)
inactive: [1] 2.7% | [2] -26% | [3] -13.8% | [4] 10.8% | [5] -18.9% | [6] -27.6%

Clc1ccc2nc(/C=C/c3ccccc3)cnc2c1
inactive: [1] 14.6% | [2] 11.2% | [3] 13.3% | [4] 8.9% | [5] 14.1% | [6] 22.5%

CCOC(=O)C(C#N)=C(CC)CC
inactive: [1] -4% | [2] -12.3% | [3] -9.2% | [4] -3.95% | [5] -12.1% | [6] -0.2%

O=[N+]([O-])c1ccc(O)c(O)c1
inactive: [1] -23.6% | [2] -1.7% | [3] -10% | [4] 12.8% | [5] 5.6% | [6] -6.85%

COc1cc(/C=C(\C#N)C(=O)c2ccccc2)ccc1O
inactive: [1] -13.8% | [2] -18.1% | [3] -11.9% | [4] 5.4% | [5] -27.5% | [6] 3.05%

O=[N+]([O-])c1ccc2c(c1)C(=Nc1ccccc1)c1cc([N+](=O)[O-])cc([N+](=O)[O-])c1-2
inactive: [1] 8.3% | [2] 5.65% | [3] 19.1% | [4] 21.1% | [5] 3.5% | [6] 13.4%

CO[C@@H]1[C@@H](O)c2ccccc2N1C(C)=O
inactive: [1] 13.4% | [2] 1.9% | [3] -4% | [4] 8.15% | [5] 3.25% | [6] 20.1%

CCC(S)(C(N)=O)c1ccccc1 (stereo unspecified)
inactive: [1] 3% | [2] -10.4% | [3] -7.55% | [4] -26.8% | [5] -4.8% | [6] -18.2%

COC(=O)C(C(=O)C(=O)Nc1ccc([N+](=O)[O-])cc1[N+](=O)[O-])c1nc2ccc(Cl)cc2[nH]c1=O (stereo unspecified)
inactive: [1] 10.2% | [2] 10.6% | [3] 39% | [4] 20.2% | [5] 12.5% | [6] 25.5%

C[Si](C)(C)CSCCO
inactive: [1] -13.7% | [2] -6.45% | [3] -20.8% | [4] -16.1% | [5] -14.7% | [6] -1.6%

CC(=O)N(c1c(N)[nH]c(=O)n(C)c1=O)C1OC(CO)C(O)C(O)C1O (stereo unspecified)
inactive: [1] -1.65% | [2] 2.8% | [3] 19.1% | [4] -5% | [5] 4.3% | [6] 12.4%

COc1ccc(C(C#N)N(C)C)cc1OC (stereo unspecified)
inactive: [1] -16.9% | [2] -13.6% | [3] 8% | [4] -15.1% | [5] 0.75% | [6] 5.15%

CCC(=O)C(C)C1=Nc2nnc(CCCCCCCc3nnc4n3C(=O)C(C(C)C(=O)CC)=N4)n2C1=O (stereo unspecified)
inactive: [1] -13.7% | [2] 12.3% | [3] 11.8% | [4] -7.4% | [5] -3.05% | [6] -4.35%

COC(=O)C(C)(N)Cc1ccc(O)c(C)c1 (stereo unspecified)
inactive: [1] 3.6% | [2] 10.8% | [3] 0.5% | [4] -10.3% | [5] -4.05% | [6] -9.9%

CC(=O)NC1C(OCc2ccccc2)OC(CO)C(O)C1OCC(=O)N1CCCC1C(=O)NC(CCC(=O)NCCCCCNc1c2ccccc2nc2cccc([N+](=O)[O-])c12)C(N)=O (stereo unspecified)
inactive: [1] 42.9% | [2] 57.6% | [3] 47.6% | [5] 0.55%
active: [4] 78.2% | [6] 72.5%

Cc1nc2n(c1C(N)=O)CCS2
inactive: [1] 5.15% | [2] -5.65% | [3] -5% | [4] -55.8% | [5] -10.7% | [6] -10.7%

COC1(C)CCC2(O)C(=O)OC3C(O)COC32O1 (stereo unspecified)
inactive: [1] -3.45% | [2] -4.9% | [3] 2.55% | [4] -1.3% | [5] -1.85% | [6] -4.55%

C[S+](C)CCOC(=O)C(=[N+]=[N-])c1ccc([N+](=O)[O-])cc1
inactive: [1] 32.5% | [2] 9.8% | [3] 44.3% | [4] 25.8% | [5] 9.9% | [6] 59.4%

Cc1ccc(S(=O)(=O)C23N=NC(C)(C)C2C2CCC3C2)cc1 (stereo unspecified)
inactive: [1] -8.4% | [2] -12% | [3] 1.1% | [4] -59.2% | [5] -50.3% | [6] 3.75%

NC(=O)C(CCCCNc1c(C(=O)O)cc([N+](=O)[O-])cc1[N+](=O)[O-])NC(=O)c1ccccc1 (stereo unspecified)
inactive: [1] 14.4% | [2] -6.05% | [3] -19.1% | [4] -7.95% | [5] -2% | [6] 28.8%

CCCCCCCCCCCCCCCCC1=CC(=O)C=C(OC)C1=O
inactive: [1] 13.4% | [2] 1.45% | [3] 23.4% | [4] -36% | [5] -0.15% | [6] 15.6%

CC1CCOC(C)(Cc2ccccc2)O1 (stereo unspecified)
inactive: [1] -2.8% | [2] -3.05% | [3] -6.9% | [4] -58.8% | [5] -18.1% | [6] -10.9%

C[S+](C)CCS(=O)(=O)[O-]
inactive: [1] 10.3% | [2] -6.45% | [3] -2.1% | [4] -30.4% | [5] 4.95% | [6] -13.2%

COC(=O)N1CCC(Sc2ccccc2)C2(CCSc3ccccc3)CCC=C12 (stereo unspecified)
inactive: [1] -2.2% | [2] -2.95% | [3] 5% | [4] -28.1% | [5] -27.6% | [6] -12.6%

O=C(O)CC(C(=O)O)c1ccccc1[N+](=O)[O-] (stereo unspecified)
inactive: [1] -26.9% | [2] -3.8% | [3] -24.2% | [4] -32.5% | [5] -1.1% | [6] -7.8%

CC1CCC2CCCCC2/C1=N\NC(N)=O (stereo unspecified)
inactive: [1] -10.8% | [2] -3.9% | [3] 3.95% | [4] 2.35% | [5] 0.25% | [6] -16.7%

CCCCN(CCCC)CCNC(c1ccc(Cl)cc1)c1ccc(OC)cc1 (stereo unspecified)
inactive: [1] 14.5% | [2] 4.3% | [3] 4.45% | [4] -7.85% | [5] 8.35% | [6] 33.4%
